Our source for the outcome and AC50 values is PubChem BioAssay (EPA / NIEHS).

As a reminder, the AC50 is the concentration at which the activity in the assay is half-maximal.

SMILES strings stand for the structures. Inconclusive results are not listed. Activity calls are given as the source filed them. The calls were made as follows, unless noted: active = hit-call score of the fitted dose curve at least 0.9, where 1 is the maximum; inactive = score below 0.9.

Experiment [1] in a line: ATG_Sox_CIS: Attagene CIS-FACTORIAL HepG2 Assay for human SRY-box transcription factor (SOX) (AID 2282960). To be noted: HepG2 Attagene cis-factorial SOX reporter, mRNA; actives raise or lower the signal. The method in brief: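 HepG2, cis reporter units, 24 h exposure. Reporter mRNA: RT-PCR → FAM labelling → HpaI → CE fluorescence. Bidirectional fit vs DMSO.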
Experiment [2] concerns the target Transcription factor Sp1 (Homo sapiens) (UniProt P08047). Description: ATG_Sp1_CIS: Attagene CIS-FACTORIAL HepG2 Assay for human Specificity Protein 1 (Sp1) (AID 2282961). To be noted: HepG2 Sp1 cis-reporter transcription, actives raise or lower the signal. The method in brief: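 Liver-derived HepG2 cells, cis-element reporter library, 24 h treatment; RNA isolated, cDNA amplified with reporter-specific primers, FAM-labeled fragments sized on capillary analyzer. DMSO baseline, bidirectional curve fit.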

A short description of experiment [3]: ATG_SREBP_CIS: Attagene CIS-FACTORIAL HepG2 Assay for human Sterol Regulatory Element Binding (SREBP) (AID 2282962). As to conditions: HepG2 Attagene cis-factorial SREBP reporter, mRNA; actives raise or lower the signal. In short, it runs like this:
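Readout: fluorescent reporter-transcript peaks resolved by capillary electrophoresis after RT-PCR. Cells were human HepG2 carrying transfected cis-promoter reporter constructs, dosed for 24 h. Gain or loss of signal was fitted against DMSO controls.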

Experiment [4] addresses Signal transducer and activator of transcription 3 (Homo sapiens) (UniProt P40763). Description: ATG_STAT3_CIS: Attagene CIS-FACTORIAL HepG2 Assay for human Signal Transducer and Activator of Transcription 3 (STAT3) (AID 2282963). To be noted: HepG2, Attagene cis-factorial STAT3 reporter transcription; actives raise or lower the signal. The method in brief:
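Readout: fluorescent reporter mRNA fragments resolved by capillary electrophoresis. Setup: HepG2 transfected with MRTUs reporting endogenous transcription-factor activity, dosed 24 h. Gain or loss of signal fitted bidirectionally against DMSO control.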

Experiment [5] is described as follows: ATG_TA_CIS: Attagene CIS-FACTORIAL HepG2 Assay for human TA Basal Promoter (AID 2282964). To be noted: HepG2 Attagene CIS-factorial TA basal promoter reporter; actives raise or lower the signal. In short, it runs like this: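 Steps: transfect HepG2 with MRTUs; dose 24 h; isolate RNA, DNase-treat, reverse-transcribe; PCR and FAM-label reporter cDNA; digest with HpaI 2h at 37 C; run capillary electrophoresis. Activity fitted both directions against DMSO.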

Experiment [6] is described as follows: ATG_TCF_b_cat_CIS: Attagene CIS-FACTORIAL HepG2 Assay for human T-Cell-Factor with beta-catenin (TCF/b-cat) (AID 2282965). To be noted: HepG2 TCF/beta-catenin cis-reporter transcription, actives raise or lower the signal. In short, it runs like this: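 Cells of the HepG2 line carry transiently transfected reporter units whose promoters respond to endogenous factors. Twenty-four hours post-dosing, reporter mRNA induction is measured by fluorescent RT-PCR and capillary electrophoresis, with DMSO as baseline.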

Experiment [7] can be described thus: ATG_TAL_CIS: Attagene CIS-FACTORIAL HepG2 Assay for human TAL Basal Promoter (AID 2282966).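 Also: background control endpoint measuring basal TAL promoter reporter mRNA not a specific factor.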 As to conditions: HepG2 Attagene cis-factorial TAL promoter reporter; actives raise or lower the signal. The method in brief:
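Transiently transfected HepG2 (cis-regulated reporter units), 24 h treatment, mRNA read by fluorescent CE after RT-PCR; bidirectional fit, DMSO baseline.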

A short description of experiment [8]: ATG_TGFb_CIS: Attagene CIS-FACTORIAL HepG2 Assay for human Transforming Growth Factor (TGF) (AID 2282967). As to conditions: HepG2 Attagene CIS TGFb reporter, mRNA transcription; actives raise or lower the signal. The method in brief: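 Cells were dosed for 24 hours, after which total RNA was reverse-transcribed and reporter sequences amplified, labeled and sized by capillary electrophoresis. Activity was fitted in both directions against DMSO.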

Experiment [9] deals with Estrogen receptor (Homo sapiens) (UniProt P03372). Description: ATG_ERa_TRANS: Attagene TRANS-FACTORIAL HepG2 Assay for human Estrogen Receptor alpha (ERa) (AID 2282970; active = hit-call score of the fitted dose curve at least 0.9, where 1 is the maximum). As to conditions: HepG2 Attagene TRANS ERa GAL4 reporter, mRNA. The method in brief: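 One of 30 multiplexed endpoints from a HepG2 TRANS system, this one reports ERa-Gal4-driven reporter mRNA. Transcripts were quantified 24 hours post-dosing by fluorescent RT-PCR and capillary electrophoresis, with activity scored as induction over DMSO.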
Chain of Estrogen receptor (Homo sapiens) (P03372 whole entry, looked up, the tested form may be a part): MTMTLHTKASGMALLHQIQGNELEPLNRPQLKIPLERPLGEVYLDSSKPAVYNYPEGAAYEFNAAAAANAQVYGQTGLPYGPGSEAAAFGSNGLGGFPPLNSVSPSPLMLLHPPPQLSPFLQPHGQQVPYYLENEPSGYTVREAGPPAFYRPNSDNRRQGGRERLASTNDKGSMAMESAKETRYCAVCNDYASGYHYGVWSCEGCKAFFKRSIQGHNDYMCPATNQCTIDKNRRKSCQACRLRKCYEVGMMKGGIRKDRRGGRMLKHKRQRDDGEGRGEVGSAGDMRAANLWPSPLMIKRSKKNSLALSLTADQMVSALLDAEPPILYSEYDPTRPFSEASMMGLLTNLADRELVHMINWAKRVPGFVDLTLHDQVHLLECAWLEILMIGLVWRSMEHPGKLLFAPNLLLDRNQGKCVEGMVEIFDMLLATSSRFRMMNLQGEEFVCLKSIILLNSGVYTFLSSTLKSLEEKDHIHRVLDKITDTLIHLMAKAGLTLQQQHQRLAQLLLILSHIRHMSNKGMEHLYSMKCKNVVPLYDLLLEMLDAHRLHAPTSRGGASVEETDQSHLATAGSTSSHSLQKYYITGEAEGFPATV

Experiment [10] concerns the target Steroid hormone receptor ERR1 (Homo sapiens) (UniProt P11474). The experiment is described as follows: ATG_ERRa_TRANS: Attagene TRANS-FACTORIAL HepG2 Assay for human Estrogen-Related Receptor alpha (ERRa) (AID 2282971; active = hit-call score of the fitted dose curve at least 0.9, where 1 is the maximum). As to conditions: HepG2 Attagene TRANS reporter, ERRa transactivation. In short, it runs like this: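 HepG2 cells transiently transfected with multiplexed GAL4-UAS reporter units reading chimeric ERRa-Gal4 activity; 24 h compound exposure. Reporter mRNA measured by RT-PCR, 6-FAM labelling, HpaI digest and capillary electrophoresis; gain of signal fitted versus DMSO baseline.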

Experiment [11] addresses X-box-binding protein 1 (Homo sapiens) (UniProt P17861). Description: ATG_Xbp1_CIS: Attagene CIS-FACTORIAL HepG2 Assay for human X-box Binding Protein 1 (XBP1) (AID 2282972). To be noted: HepG2 XBP1 cis-element reporter, Attagene multiplex; actives raise or lower the signal. The method in brief: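 Read-out: fluorescent reporter mRNA fragments resolved by capillary electrophoresis after RT-PCR. Human HepG2 liver cells carried transfected cis-promoter reporter units and were exposed to chemicals for 24 hours. Gain or loss of signal fitted relative to DMSO baseline.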

The nature of experiment [12]: ATG_M_19_TRANS: Attagene TRANS-FACTORIAL HepG2 Assay for M19 Transcription Factor (Internal Marker) (AID 2282974; active = hit-call score of the fitted dose curve at least 0.9, where 1 is the maximum). To be noted: HepG2 Attagene TRANS-FACTORIAL M19 internal marker reporter. The method in brief: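 Transfected HepG2 (GAL4-UAS MRTUs), 24 h compound, TriZol RNA, DNase-treated RT, reporter PCR, FAM label, HpaI digest, CE fluorescence; gain vs DMSO.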
In experiment [13] the target is Oxysterols receptor LXR-beta (Homo sapiens) (UniProt P55055). Description: ATG_LXRb_TRANS: Attagene TRANS-FACTORIAL HepG2 Assay for human Liver X Receptor beta (LXRb) (AID 2282981; active = hit-call score of the fitted dose curve at least 0.9, where 1 is the maximum). To be noted: HepG2 Attagene TRANS GAL4-LXRb reporter, mRNA. In short, it runs like this:
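Readout: fluorescent reporter mRNA fragments resolved by capillary electrophoresis after RT-PCR. System: transiently transfected human HepG2, exogenous LXRb-Gal4 chimera driving GAL4-UAS reporter, 24 h dosing. Activity fitted upward against DMSO baseline.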

Experiment [14] in a line: ATG_VDRE_CIS: Attagene CIS-FACTORIAL HepG2 Assay for human Vitamin D Receptor Element (VDRE) (AID 2282968). As to conditions: HepG2 VDRE cis-reporter transcription, actives raise or lower the signal. The method in brief: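 Transient MRTU transfection of HepG2, 24 h compound exposure. Readout: reporter transcripts via RT-PCR and capillary electrophoresis, fluorescence. Bidirectional fit vs DMSO.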

Experiment [15] in a line: ATG_GAL4_TRANS: Attagene TRANS-FACTORIAL HepG2 Assay for GAL4 (Internal Marker) (AID 2282976; active = hit-call score of the fitted dose curve at least 0.9, where 1 is the maximum). As to conditions: HepG2 Attagene TRANS GAL4 internal marker reporter. In short, it runs like this:
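HepG2 cells transiently transfected with multiplexed GAL4-UAS reporter constructs were dosed for 24 h. Reporter mRNA was measured by RT-PCR, 6-FAM primer extension, HpaI digestion and capillary electrophoresis, and gain of signal was fitted relative to DMSO.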

For experiment [16], the target named is Oxysterols receptor LXR-alpha (Homo sapiens) (UniProt Q13133). The experiment is described as follows: ATG_LXRa_TRANS: Attagene TRANS-FACTORIAL HepG2 Assay for human Liver X Receptor alpha (LXRa) (AID 2282980; active = hit-call score of the fitted dose curve at least 0.9, where 1 is the maximum). To be noted: HepG2 Attagene TRANS reporter, LXRa transactivation. In short, it runs like this:
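HepG2 cells were transiently transfected with multiplexed reporter units driven by chimeric LXRa–GAL4 fusion proteins, then dosed for 24 h. Reporter mRNA was quantified by RT-PCR, fluorescent labelling and capillary electrophoresis; gain of signal fitted against DMSO baseline.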

In experiment [17] the target is Glucocorticoid receptor (Homo sapiens) (UniProt P04150). The experiment is described as follows: ATG_GR_TRANS: Attagene TRANS-FACTORIAL HepG2 Assay for human Glucocorticoid Receptor (GR) (AID 2282978; active = hit-call score of the fitted dose curve at least 0.9, where 1 is the maximum;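 also: activators score as hits since higher reporter transcript over DMSO is fitted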). To be noted: HepG2 Attagene TRANS GR reporter, mRNA transcription. The method in brief: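 After 24 h incubation with test chemical, transfected HepG2 cells were lysed for RNA; reporter cDNA was amplified, FAM-labelled, HpaI-digested and sized on a capillary analyser. Signal gain relative to DMSO was scored.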
Chain of Glucocorticoid receptor (Homo sapiens) (P04150 whole entry, looked up): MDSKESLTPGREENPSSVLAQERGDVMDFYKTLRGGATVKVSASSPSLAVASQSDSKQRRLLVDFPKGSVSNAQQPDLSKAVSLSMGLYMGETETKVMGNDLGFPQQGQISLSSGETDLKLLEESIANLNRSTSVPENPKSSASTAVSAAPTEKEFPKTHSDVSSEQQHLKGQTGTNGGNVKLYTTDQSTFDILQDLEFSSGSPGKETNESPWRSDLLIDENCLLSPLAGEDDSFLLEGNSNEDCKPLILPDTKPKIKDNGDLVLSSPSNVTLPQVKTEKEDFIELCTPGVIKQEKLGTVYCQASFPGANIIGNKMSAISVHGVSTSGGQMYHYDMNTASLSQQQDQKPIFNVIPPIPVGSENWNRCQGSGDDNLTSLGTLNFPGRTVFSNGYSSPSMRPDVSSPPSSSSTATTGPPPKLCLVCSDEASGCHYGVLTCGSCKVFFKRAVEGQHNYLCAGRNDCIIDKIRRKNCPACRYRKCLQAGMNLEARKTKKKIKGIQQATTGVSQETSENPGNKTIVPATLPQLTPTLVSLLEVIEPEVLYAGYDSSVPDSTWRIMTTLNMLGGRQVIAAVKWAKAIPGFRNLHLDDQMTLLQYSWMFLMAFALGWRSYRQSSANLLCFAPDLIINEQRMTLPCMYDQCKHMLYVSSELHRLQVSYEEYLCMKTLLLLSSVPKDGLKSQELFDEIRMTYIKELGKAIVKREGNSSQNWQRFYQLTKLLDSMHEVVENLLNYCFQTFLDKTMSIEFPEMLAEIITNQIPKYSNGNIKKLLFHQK

Experiment [18] deals with Bile acid receptor (Homo sapiens) (UniProt Q96RI1). The experiment is described as follows: ATG_FXR_TRANS: Attagene TRANS-FACTORIAL HepG2 Assay for Farnesoid X Receptor (FXR) (AID 2282979; active = hit-call score of the fitted dose curve at least 0.9, where 1 is the maximum;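 also: hits raise reporter mRNA above DMSO so AC50 marks FXR activation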). To be noted: HepG2 Attagene TRANS FXR-GAL4 reporter transcription. The method in brief:
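HepG2 cells transiently transfected with reporter constructs in which a chimeric FXR-GAL4 protein drives a GAL4-UAS reporter; 24 h compound exposure. Reporter mRNA measured by RT-PCR, FAM labelling, HpaI digestion and capillary electrophoresis; gain-of-signal versus DMSO.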

Chain of Oxysterols receptor LXR-beta (Homo sapiens) (P55055 whole entry, looked up, the tested form may be a part): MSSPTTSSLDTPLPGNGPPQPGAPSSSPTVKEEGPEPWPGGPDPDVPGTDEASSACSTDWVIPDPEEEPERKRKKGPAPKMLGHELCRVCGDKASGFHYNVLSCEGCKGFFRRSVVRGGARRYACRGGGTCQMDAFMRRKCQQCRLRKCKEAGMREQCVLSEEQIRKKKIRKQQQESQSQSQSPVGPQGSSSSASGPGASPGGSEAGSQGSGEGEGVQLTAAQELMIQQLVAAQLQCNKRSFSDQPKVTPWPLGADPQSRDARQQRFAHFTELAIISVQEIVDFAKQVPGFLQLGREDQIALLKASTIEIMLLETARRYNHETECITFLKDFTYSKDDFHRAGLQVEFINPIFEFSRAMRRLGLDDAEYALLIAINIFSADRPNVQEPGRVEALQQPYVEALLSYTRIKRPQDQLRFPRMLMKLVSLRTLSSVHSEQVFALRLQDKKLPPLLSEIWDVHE
Chain of X-box-binding protein 1 (Homo sapiens) (P17861 whole entry, looked up, the tested form may be a part): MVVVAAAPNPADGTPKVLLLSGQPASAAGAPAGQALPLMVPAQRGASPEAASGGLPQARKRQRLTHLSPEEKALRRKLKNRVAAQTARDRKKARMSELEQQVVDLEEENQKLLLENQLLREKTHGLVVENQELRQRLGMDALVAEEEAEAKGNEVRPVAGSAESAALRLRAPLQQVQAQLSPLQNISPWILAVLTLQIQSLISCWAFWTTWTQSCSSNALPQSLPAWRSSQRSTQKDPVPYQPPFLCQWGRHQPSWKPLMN
Chain of Oxysterols receptor LXR-alpha (Homo sapiens) (Q13133 whole entry, looked up, the tested form may be a part): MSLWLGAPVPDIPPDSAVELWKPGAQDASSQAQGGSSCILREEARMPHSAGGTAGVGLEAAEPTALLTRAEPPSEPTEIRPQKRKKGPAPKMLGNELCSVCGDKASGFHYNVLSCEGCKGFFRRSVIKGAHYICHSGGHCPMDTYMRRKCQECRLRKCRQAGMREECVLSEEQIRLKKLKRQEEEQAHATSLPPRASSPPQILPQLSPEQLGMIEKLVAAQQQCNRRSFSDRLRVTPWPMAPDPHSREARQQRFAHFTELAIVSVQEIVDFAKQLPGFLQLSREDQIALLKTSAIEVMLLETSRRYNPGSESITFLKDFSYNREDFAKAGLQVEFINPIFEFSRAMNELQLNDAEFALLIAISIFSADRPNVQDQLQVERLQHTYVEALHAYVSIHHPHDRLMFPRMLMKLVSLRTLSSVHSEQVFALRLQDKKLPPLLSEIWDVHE
Chain of Signal transducer and activator of transcription 3 (Homo sapiens) (P40763 whole entry, looked up, the tested form may be a part): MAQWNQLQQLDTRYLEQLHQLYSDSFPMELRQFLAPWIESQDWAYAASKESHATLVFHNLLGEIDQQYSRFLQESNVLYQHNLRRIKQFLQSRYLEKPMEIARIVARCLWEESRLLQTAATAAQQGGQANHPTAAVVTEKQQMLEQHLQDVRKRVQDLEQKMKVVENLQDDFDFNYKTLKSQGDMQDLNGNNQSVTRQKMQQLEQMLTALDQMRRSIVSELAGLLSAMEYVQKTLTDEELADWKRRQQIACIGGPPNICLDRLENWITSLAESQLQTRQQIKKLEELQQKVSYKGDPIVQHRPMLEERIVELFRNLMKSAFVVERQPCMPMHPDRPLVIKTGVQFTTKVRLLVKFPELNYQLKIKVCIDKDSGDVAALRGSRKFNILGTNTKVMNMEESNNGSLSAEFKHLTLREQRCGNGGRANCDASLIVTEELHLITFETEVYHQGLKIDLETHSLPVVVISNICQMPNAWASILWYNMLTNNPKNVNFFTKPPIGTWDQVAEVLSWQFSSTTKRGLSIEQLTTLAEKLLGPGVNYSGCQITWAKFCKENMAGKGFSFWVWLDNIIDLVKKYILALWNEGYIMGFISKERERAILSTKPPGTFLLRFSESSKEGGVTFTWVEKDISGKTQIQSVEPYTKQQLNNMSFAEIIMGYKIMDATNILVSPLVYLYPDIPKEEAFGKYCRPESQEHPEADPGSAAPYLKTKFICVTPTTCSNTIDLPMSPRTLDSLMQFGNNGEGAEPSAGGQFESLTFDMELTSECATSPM
Chain of Transcription factor Sp1 (Homo sapiens) (P08047 whole entry, looked up, the tested form may be a part): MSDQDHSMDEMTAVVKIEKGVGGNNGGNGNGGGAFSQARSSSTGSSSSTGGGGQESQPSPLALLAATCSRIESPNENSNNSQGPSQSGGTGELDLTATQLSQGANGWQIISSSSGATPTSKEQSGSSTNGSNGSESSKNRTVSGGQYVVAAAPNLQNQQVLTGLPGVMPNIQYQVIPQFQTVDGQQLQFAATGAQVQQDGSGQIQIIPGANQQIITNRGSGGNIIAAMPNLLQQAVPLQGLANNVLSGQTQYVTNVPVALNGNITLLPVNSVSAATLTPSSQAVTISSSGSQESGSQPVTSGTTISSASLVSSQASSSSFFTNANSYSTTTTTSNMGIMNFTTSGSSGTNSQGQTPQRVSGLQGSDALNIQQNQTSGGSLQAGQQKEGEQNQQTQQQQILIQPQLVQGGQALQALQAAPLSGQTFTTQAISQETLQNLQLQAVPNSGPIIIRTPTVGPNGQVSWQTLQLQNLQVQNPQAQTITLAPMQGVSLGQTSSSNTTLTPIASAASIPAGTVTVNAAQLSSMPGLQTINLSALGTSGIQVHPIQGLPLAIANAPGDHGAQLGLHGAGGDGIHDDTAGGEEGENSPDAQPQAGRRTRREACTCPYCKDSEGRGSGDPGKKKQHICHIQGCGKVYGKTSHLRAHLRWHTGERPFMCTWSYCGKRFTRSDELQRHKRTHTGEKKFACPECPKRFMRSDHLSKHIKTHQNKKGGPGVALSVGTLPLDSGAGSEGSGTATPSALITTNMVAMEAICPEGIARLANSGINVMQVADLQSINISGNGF
Chain of Steroid hormone receptor ERR1 (Homo sapiens) (P11474 whole entry, looked up, the tested form may be a part): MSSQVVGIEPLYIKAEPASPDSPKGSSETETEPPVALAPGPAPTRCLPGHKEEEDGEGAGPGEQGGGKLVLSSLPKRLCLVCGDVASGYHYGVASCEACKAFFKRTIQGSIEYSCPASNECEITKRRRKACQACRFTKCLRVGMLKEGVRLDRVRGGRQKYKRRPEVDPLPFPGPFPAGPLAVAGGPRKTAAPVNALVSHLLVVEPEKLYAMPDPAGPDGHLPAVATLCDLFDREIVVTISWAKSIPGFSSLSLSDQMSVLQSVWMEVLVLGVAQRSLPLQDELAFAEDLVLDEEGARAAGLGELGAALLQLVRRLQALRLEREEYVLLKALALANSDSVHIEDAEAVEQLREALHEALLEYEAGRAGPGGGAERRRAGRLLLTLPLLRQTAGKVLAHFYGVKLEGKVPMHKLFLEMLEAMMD
Chain of Bile acid receptor (Homo sapiens) (Q96RI1 whole entry, looked up, the tested form may be a part): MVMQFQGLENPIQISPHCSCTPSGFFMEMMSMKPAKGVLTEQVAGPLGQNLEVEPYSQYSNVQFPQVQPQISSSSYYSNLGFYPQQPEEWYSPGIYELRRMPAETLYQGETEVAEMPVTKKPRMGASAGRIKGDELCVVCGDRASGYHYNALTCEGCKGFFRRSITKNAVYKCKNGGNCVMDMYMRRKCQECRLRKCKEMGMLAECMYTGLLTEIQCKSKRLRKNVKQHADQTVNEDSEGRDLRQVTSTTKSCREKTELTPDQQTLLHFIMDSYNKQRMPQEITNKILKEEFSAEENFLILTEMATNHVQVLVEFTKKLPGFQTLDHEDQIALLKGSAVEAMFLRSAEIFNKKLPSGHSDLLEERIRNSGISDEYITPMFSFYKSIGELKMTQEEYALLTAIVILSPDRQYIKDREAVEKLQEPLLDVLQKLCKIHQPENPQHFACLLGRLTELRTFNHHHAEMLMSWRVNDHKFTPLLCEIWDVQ

Consider `COc1ccc(C=O)cc1OC`, for which the result in experiment [1], in [2], in experiment [3], in experiment [4], in experiment [5] and in experiment [6] was inactive. Besides, the call in [7], in experiment [8], in [10], in experiment [11], in experiment [12] and in experiment [13] was inactive. Moreover, the AC50 in experiment [9] is 58.6 µM (active).

Consider `C=CC(=O)N(C)C`, for which the result in experiment [1], in [2], in experiment [3], in experiment [4], in experiment [5] and in experiment [6] was inactive. The compound was classed as inactive in [7], in experiment [8], in experiment [14], in experiment [11], in [12] and in experiment [15]. Moreover, the result in [16] and in experiment [13] was inactive.

As to `CC(=O)c1cc(C(C)(C)C)cc2c1CCC2(C)C`, the result in experiment [1], in experiment [4], in experiment [5], in experiment [6], in experiment [7] and in experiment [8] was inactive. Besides, the compound was classed as inactive in experiment [10], in experiment [12], in [17], in experiment [16] and in [13]. The AC50 in [2] was 69.3 µM (active); in experiment [3], 54.4 µM (active); in experiment [14], 25.6 µM (active); in experiment [11] it was 75.2 µM (active).

As to `CCCCCCCCSC(=O)Oc1cc(Cl)nnc1-c1ccccc1`, the compound was classed as inactive in [1], in [2], in experiment [3], in experiment [4], in experiment [9] and in experiment [11]. The call in experiment [12] and in experiment [15] was inactive. Also, the AC50 in experiment [5] was 124 µM (active); in experiment [6] it was 170 µM (active); in experiment [7], 71.3 µM (active); in experiment [8] it was 152 µM (active); in [14] it was 100 µM (active).

In the case of `N#CN=C(N)N`, the result in experiment [1], in [2], in experiment [3], in experiment [4], in [5] and in experiment [6] was inactive. In addition, the outcome in experiment [7], in [8], in experiment [14], in experiment [11], in experiment [15] and in experiment [18] was inactive. Moreover, the call in experiment [16] was inactive.
